Assay results as given in PubChem BioAssay AID686978 (National Center for Advancing Translational Sciences (NCATS), 2013).
In all, about 420,000 compounds went through this assay and about 64,000 (15%) were called active. Inconclusive results (about 27%) are left out. Calls follow the shape of the dose curve; as a rule, active = well fitted inhibition curve with a large enough effect; inconclusive = small, poorly fitted or top-dose-only effect; inactive = flat fitted curve, though single readings scatter. These entries were drawn from the full list. Peptide text beside a SMILES is read from it.
% is scaled to controls: 0 for no effect and ±100 for the full control effect; potency is read from the fitted curve at half-maximal effect.

Assay: qHTS for Inhibitors of human tyrosyl-DNA phosphodiesterase 1 (TDP1): qHTS in cells in absence of CPT; also: nearly all actives have a fitted effect of over 55% in size
Conditions: DT40 Tdp1-/- hTDP1 cells, no CPT, ATP luminescence, 48 h; activity change, negative = growth inhibition: at 46.2 µM (top of the series)
Method in brief: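 DT40 Tdp1-/-;hTDP1 cells, no CPT (DMSO vehicle only), 400 cells/well; compounds pin-transferred; ≥48 hr, 37 °C; CellTiter-Glo 30 min RT dark, luminescence read.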
For `CN(C(=O)c1cccc(OC2CCN(S(=O)(=O)N(C)C)CC2)c1)C1CCOC1` (centres undefined), the “activity change, negative = growth inhibition” value was 25.1% (inactive).
With `C=CC1=C(C(=O)O)N2C(=O)[C@@H](NC(=O)/C(=N/OCC(=O)O)c3csc(N)n3)[C@H]2SC1` the “activity change, negative = growth inhibition” value was -3.69% (inactive).
With `COc1ccc(N2CCN(CCCNC(=O)C3CCN(S(=O)(=O)N4CCOCC4)CC3)CC2)cc1` the “activity change, negative = growth inhibition” value was -21.8% (inactive).
With `CC(C)=C1SC(N2CCN(c3cccc(C)c3)CC2)=NC1=O` the Potency was 20.6 µM (active).
With `CCOC(=O)c1ccc(NC(=O)c2c(NCc3ccccc3)[nH]c(=O)[nH]c2=O)cc1` the “activity change, negative = growth inhibition” value was 8.57% (inactive).
With `COc1ccc(NC(=O)Cn2c(=O)cc(C)c3c(C)nn(-c4cccc(Cl)c4C)c32)cc1OC` the “activity change, negative = growth inhibition” value was -28.5% (inactive).
For `Cc1ccc(-c2c[n+](=O)c3c(n2[O-])CCC3)cc1`, the “activity change, negative = growth inhibition” value was 2.44% (inactive).
With `CCOC(=O)c1cccc(NS(=O)(=O)c2cc(-c3cnc(C)o3)ccc2OC)c1` the Potency was 6.51 µM (active).
In the case of `CCCc1c(C(=O)N/N=C(\C)CCc2ccc(OC)cc2)nnn1-c1nonc1N`, the “activity change, negative = growth inhibition” value is reported as 15.5% (inactive).
With `CCc1nc2nc(C)c(NS(=O)(=O)c3ccc4c(c3)CCCC4)c(=O)n2[nH]1` the “activity change, negative = growth inhibition” value was 3.52% (inactive).
In the case of `O=C(NCc1ccc2c(c1)OCO2)C(=O)NCC1OCCN1S(=O)(=O)c1ccc(F)cc1` (centres undefined), the “activity change, negative = growth inhibition” value is reported as -8.46% (inactive).
For `CN1c2ccc(Cl)cc2-c2nc(SCC(=O)Nc3cc(F)ccc3F)ncc2S1(=O)=O`, the Potency was 23.1 µM (active).
For `COC(=O)c1ccc(NC(=O)CN(c2ccc(C)cc2)S(=O)(=O)c2c(C)n[nH]c2C)cc1`, the “activity change, negative = growth inhibition” value was -24.3% (inactive).
With `C/C(N)=C(/C#N)C(=O)COC(=O)C1CCN(C(=O)c2ccc(Cl)cc2)CC1` the “activity change, negative = growth inhibition” value was -29.6% (inactive).
With `CSc1nc2nc(-c3cccc(C(F)(F)F)c3)ccn2n1` the “activity change, negative = growth inhibition” value was -24.8% (inactive).
For `Cc1cc(NC(=O)CSc2nc(=O)cc(N)n2-c2ccc(F)cc2)no1`, the “activity change, negative = growth inhibition” value was 9.07% (inactive).
With `CN(C)CCCNC(=O)c1ccc2[nH]c3ccccc3c2c1` the “activity change, negative = growth inhibition” value was -12.1% (inactive).
In the case of `CN(c1ccccc1)c1nc(N)c([N+](=O)[O-])c(NCc2ccco2)n1`, the “activity change, negative = growth inhibition” value is reported as -21.3% (inactive).
In the case of `COc1cc(C(=O)N(Cc2ccc(C(C)C)cc2)C2CCS(=O)(=O)C2)cc(OC)c1OC` (centres undefined), the “activity change, negative = growth inhibition” value is reported as -18.9% (inactive).
For `CCn1c(NCCc2ccc(OC)c(OC)c2)nc2c1c(=O)n(C)c(=O)n2C`, the Potency was 7.31 µM (active).
In the case of `CC(NC(=O)CN(C)S(=O)(=O)c1ccc(F)cc1)C1CC2CCC1C2` (centres undefined), the “activity change, negative = growth inhibition” value is reported as 4.07% (inactive).
In the case of `COC(=O)c1cc(NC(=O)c2ccco2)ccc1N1CCOCC1`, the “activity change, negative = growth inhibition” value is reported as -17.8% (inactive).
For `NC(=O)C1(N2CCCC2)CCN(Cc2ccccc2)CC1`, the “activity change, negative = growth inhibition” value was 1.08% (inactive).
For `COc1cc(OC)c(NS(=O)(=O)c2cn(C)cn2)cc1Cl`, the “activity change, negative = growth inhibition” value was 8.31% (inactive).
In the case of `CC(=O)c1cnc(-c2ccccc2)s1`, the “activity change, negative = growth inhibition” value is reported as 6.21% (inactive).
For `COC(=O)c1ccccc1NC(=O)Cn1c(=O)n(-c2cccc(C(F)(F)F)c2)c(=O)c2c(C)c(C)sc21`, the “activity change, negative = growth inhibition” value was -15.7% (inactive).
In the case of `COc1ccc(Br)c2c1C(=O)CC2`, the “activity change, negative = growth inhibition” value is reported as -9.71% (inactive).
In the case of `Cc1ccccc1-n1c(SCC(=O)Nc2cccc3ccccc23)nc(O)cc1=O`, the “activity change, negative = growth inhibition” value is reported as 18.6% (inactive).
For `Cc1ccc(C)c(C(C)NC(=O)C2CCCO2)c1` (centres undefined), the “activity change, negative = growth inhibition” value was -28.7% (inactive).
For `O=C1C(Cc2ccc(O)cc2)NC(=S)N1Cc1ccccc1` (centres undefined), the “activity change, negative = growth inhibition” value was 9.72% (inactive).
In the case of `C=C(Br)Cn1c(CCCC)nc2ccccc21`, the Potency is reported as 11.6 µM (active).
In the case of `COC(=O)c1ccc(C2NC(=O)NC(C)=C2C(=O)N(C)C)cc1` (centres undefined), the “activity change, negative = growth inhibition” value is reported as -2.25% (inactive).
With `CC(=O)Nc1cccc(-c2nc3ccccc3s2)c1C` the “activity change, negative = growth inhibition” value was -5.62% (inactive).
With `Nc1ccc(C(=O)OCC(=O)NC2CCS(=O)(=O)C2)cc1[N+](=O)[O-]` (centres undefined) the “activity change, negative = growth inhibition” value was 33.8% (inactive).
In the case of `CCOc1cc(NC(=O)CCl)c(OCC)cc1NC(C)=O`, the Potency is reported as 16.4 µM (active).
For `CC1=C(C(=O)OCC(C)C)C(c2ccc(OCc3ccccc3)cc2)N2C(=O)CCSC2=N1` (centres undefined), the Potency was 16.4 µM (active).
With `CC(C)=CCN1CCN(Cc2cc3ccccc3[nH]2)CC1CCO` (centres undefined) the “activity change, negative = growth inhibition” value was 12.1% (inactive).
For `CC(=O)NCCNC(=O)c1cc(-c2cccc3ccccc23)nc2ccccc12`, the “activity change, negative = growth inhibition” value was 9.72% (inactive).
With `CC(C)(C)OC(=O)C[C@@H]1C/C=C\C[C@@H](CC(=O)N[C@H](CO)Cc2ccccc2)C(=O)NC[C@@H](c2ccccc2)OC1=O` the Potency was 20.6 µM (active).
For `COc1ccc(N(CC(=O)N/N=C/c2cccc3c2OCCO3)S(=O)(=O)c2ccc(NC(C)=O)cc2)cc1`, the “activity change, negative = growth inhibition” value was -22.6% (inactive).
In the case of `COc1ccc(CNC(=O)CN2C(=O)c3ccccc3S2(=O)=O)cc1`, the “activity change, negative = growth inhibition” value is reported as -24.4% (inactive).
In the case of `O=C(Nc1ccccc1C(=O)N1CCCCCC1)c1ccccc1Cl`, the “activity change, negative = growth inhibition” value is reported as -4.37% (inactive).
For `CC(=O)NC(C(=O)NCC(N)=O)C(C)C` (centres undefined) (HELM PEPTIDE1{[ac].[CC(C)C(N[*:1])C(=O)[*:2]].G.[am]}$$$$V2.0), the “activity change, negative = growth inhibition” value was -3.83% (inactive).
With `O=C(CC1(O)C(=O)N(CN2CCOCC2)c2ccccc21)c1ccccc1` (centres undefined) the “activity change, negative = growth inhibition” value was -27.9% (inactive).
In the case of `O=C(Nc1ccc2ccccc2c1)/C(=C\c1ccc2c(c1)OCO2)NC(=O)c1ccco1`, the “activity change, negative = growth inhibition” value is reported as -4.08% (inactive).
With `COc1nc(N(C)C)nc(N2CC(=O)N(CCNS(=O)(=O)c3ccc(C)cc3)C2=N)n1` the “activity change, negative = growth inhibition” value was -15.3% (inactive).
With `COc1ccc(C(=O)NNC(=S)NC(=O)c2ccccc2[N+](=O)[O-])cc1` the Potency was 23.1 µM (active).
With `COc1ccc2nc(SCC(=O)Nc3c(C)cc(C)cc3C)[nH]c2c1` the “activity change, negative = growth inhibition” value was -13.8% (inactive).
With `Cc1ccccc1CNC(=O)C1CCCN(S(=O)(=O)N(C)c2ccc(F)cc2)C1` (centres undefined) the Potency was 18.4 µM (active).
In the case of `O=S(=O)(c1cccc(-c2nnc(SC(F)F)n2-c2ccccc2)c1)N1CCCCC1`, the Potency is reported as 16.4 µM (active).
With `O=C(CSc1ccc(-c2ccccc2)nn1)NCC1CCCO1` (centres undefined) the “activity change, negative = growth inhibition” value was -15.8% (inactive).
For `CCN(CC)C(=O)CN(c1cccc([N+](=O)[O-])c1)S(=O)(=O)c1ccccc1`, the “activity change, negative = growth inhibition” value was -46.2% (inactive).
In the case of `Cc1nc(N)nc(SCc2ccc([N+](=O)[O-])cc2)c1N`, the Potency is reported as 25.9 µM (active).
In the case of `O=CN1CCN(C(=O)c2ccc(Br)o2)CC1`, the “activity change, negative = growth inhibition” value is reported as 7.18% (inactive).
For `COc1ccc2sc(-c3ccc(N(C)C)cc3)c(C#CCO)c2c1`, the Potency was 18.4 µM (active).
With `CCc1cccc(C)c1NC(=O)COC(=O)CNC(=O)c1cccs1` the “activity change, negative = growth inhibition” value was 1.78% (inactive).
For `O=C1Nc2cc(Cl)c(Cl)cc2N(O)N1c1cc(Cl)cc(Cl)c1`, the “activity change, negative = growth inhibition” value was -19.7% (inactive).
With `CCN(CCN(C)C)C(=O)c1ccc2nc(C)c(N(C)C(=O)CCc3ccccc3)n2c1` the “activity change, negative = growth inhibition” value was 10.3% (inactive).
In the case of `Cc1ccc(NC(=O)CN2C(=O)NC(C)(c3ccc(Cl)cc3)C2=O)c(Br)c1` (centres undefined), the “activity change, negative = growth inhibition” value is reported as -22.8% (inactive).
In the case of `Cc1ccc(NC(=O)Nc2cccc(C(F)(F)F)c2)nc1`, the “activity change, negative = growth inhibition” value is reported as 3.8% (inactive).
In the case of `COc1cc2nc(N3CCCN(C)CC3)nc(NC(C)C)c2cc1OC`, the Potency is reported as 12.6 µM (active).
For `O=C(COC(=O)c1ccc(O)cc1O)NNC(=O)c1cccs1`, the “activity change, negative = growth inhibition” value was -10% (inactive).
For `Cc1ccc(C2NC(=S)NC3=C2N2CCC3CC2)cc1` (centres undefined), the “activity change, negative = growth inhibition” value was 2.29% (inactive).
In the case of `Cc1ccc(C)c(NC(=O)COC(=O)c2nn(C)c(=O)c3ccccc23)c1`, the “activity change, negative = growth inhibition” value is reported as 8.08% (inactive).
